Most compounds without a hit are left out; they make up all but 1.6% or so of the library.
KCNQ2 inh = rat KCNQ2 potassium channel inhibitors, primary screen, cell-based, CHO-K1, FluxOR thallium flux, B-score; 20 min; active compounds read low; B-score at 10 µM; actives 1.1% (n = 310,000); Potassium voltage-gated channel subfamily KQT member 2 (Rattus norvegicus), O88943;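 active means fluorescence ratio B-score at most minus 3 library SDs, with starting brightness B-score within 2 library SDs, cut at about -5.5 in these data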
KCNQ2 enhance = potentiators of rat KCNQ2 potassium channel; Potassium voltage-gated channel subfamily KQT member 2 (Rattus norvegicus), O88943; CHO-K1 KCNQ2, FluxOR thallium flux fluorescence; active compounds read high; B-score at 10 µM; actives 0.54% (n = 310,000); AID 2239, 2010;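 active means fluorescence ratio B-score at least 3 SD of library B-scores, with initial fluorescence B-score within 3 of them, cut at about 5.3 in these data; same plate scores as AID 2156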;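 further: B-score of peak minus minimum over baseline fluorescence ratio after K+ and Tl+ stimulus; positive B-score means potentiation of KCNQ2 with more thallium influx and brighter signal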
Kir21 confirm = mouse Kir2.1 channel blockers, retest, confirmation, cell-based, FluxOR thallium flux, duplicate; actives 41% (n = 2,300); Tl flux remaining, % of negative control (active compounds read low), % at 10 µM; Kir2.1-expressing cells, FluxOR thallium flux fluorescence; active compounds read low; shares compounds with KCNQ2 enhance;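 active means Primary-screen hit whose thallium flux fell at least 3 control SD below untreated wells in both duplicates, with normal baseline fluorescence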;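 further: 0% = blank wells without stimulus and 100% = stimulated no-compound controls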
Target sequence (P35561 whole entry, looked up): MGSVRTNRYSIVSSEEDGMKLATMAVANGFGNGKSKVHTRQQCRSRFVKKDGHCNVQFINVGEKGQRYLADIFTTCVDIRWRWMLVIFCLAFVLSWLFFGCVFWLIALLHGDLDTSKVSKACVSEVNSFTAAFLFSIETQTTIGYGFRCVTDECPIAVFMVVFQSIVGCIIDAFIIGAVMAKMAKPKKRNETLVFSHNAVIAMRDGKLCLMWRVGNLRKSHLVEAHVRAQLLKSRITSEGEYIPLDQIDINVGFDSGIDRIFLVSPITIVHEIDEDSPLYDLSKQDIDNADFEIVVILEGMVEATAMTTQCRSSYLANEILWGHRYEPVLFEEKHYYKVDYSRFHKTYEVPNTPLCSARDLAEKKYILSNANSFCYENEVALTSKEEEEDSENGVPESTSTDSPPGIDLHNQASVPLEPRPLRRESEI
HEK293 ctr = counter-screen for Kir2.1 inhibitors: effect in parental HEK293 cells; shares compounds with KCNQ2 enhance; FluxOR thallium flux fluorescence; 0% = unstimulated blank wells; FluxOR signal as % of negative control (100 = no effect), % at 10 µM; actives 19% (n = 2,300);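 active means dye signal at least 3 control SD above or below untreated wells in both duplicates, raw fluorescence within 3, either direction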;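 further: percent is based on the flux ratio of peak minus minimum fluorescence over baseline F0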
CHO-K1 ctr = nonspecific thallium flux increase in parental CHO-K1, confirmation, counter-screen for KCNQ2 potentiator project, cell-based, FluxOR thallium flux, duplicate | activity increase over 3SD of controls, % at 10 µM | shares compounds with KCNQ2 enhance | parental CHO-K1 cells, FluxOR thallium flux fluorescence; zero = vehicle mean+3SD, 100% = vehicle-minus-blank window | actives 43% (n = 1,200) | AID 2282, 2010;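 active means signal rise of at least 3 SD above the untreated control mean, in both duplicate wells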;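 further: counter screen of KCNQ2 potentiator hits so any rise reflects channel-independent effects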
KCNQ1 sel pot = human KCNQ1 channel potentiation off-target, confirmation, selectivity assay for KCNQ2 potentiator project, cell-based, CHO, FluxOR thallium flux | activation over 3SD threshold, % at 10 µM | shares compounds with KCNQ2 enhance | actives 28% (n = 1,200) | CHO KCNQ1 stable, FluxOR thallium flux fluorescence; beyond 3SD, as % of vehicle-control signal;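 active means fluorescence ratio rise of at least 3 SD of vehicle wells above their mean, in both replicate wells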;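 further: 0% = vehicle mean plus 3 SD and 100% = vehicle minus unstimulated blank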
KCNQ2 pot conf = rat KCNQ2 channel potentiators, confirmation, cell-based, CHO, FluxOR thallium flux, duplicate. shares compounds with KCNQ2 enhance. CHO-KCNQ2 cells, FluxOR thallium flux fluorescence. potentiation, less the hit threshold, % at 10 µM. actives 68% (n = 1,200). AID 2287, 2010;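 active means fluorescence ratio rising 3 SD or more over the vehicle control mean in both replicates, plus primary screen hit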;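 further: peak minus minimum thallium fluorescence divided by baseline after K/Tl stimulus; 0% = vehicle mean plus 3 SD and 100% = vehicle minus unstimulated blank difference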
Kir21 spec = mouse Kir2.1 channel activation off-target, confirmation, selectivity assay for KCNQ2 potentiator project, cell-based, HEK293, FluxOR thallium flux; activity over 3SD threshold, % at 10 µM; shares compounds with KCNQ2 enhance; AID 2345, 2010; actives 2% (n = 1,200); HEK293 Kir2.1, FluxOR thallium flux fluorescence;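 active means fluorescence ratio rise of at least 3 SD above the vehicle-control mean, seen in both replicates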;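 further: 0% = vehicle mean plus 3 SD and 100% = vehicle minus no-stimulus blank window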
KCNQ2 W236L pot = potentiators of retigabine-insensitive KCNQ2 W236L, mechanism study for KCNQ2 potentiator project, cell-based, rat KCNQ2 W236L, CHO, automated patch clamp | shares compounds with KCNQ2 enhance | automated patch clamp current | actives 10% (n = 940) | current increase over 3SD of negative controls (%), active compounds read high, % at 25 µM | AID 2558, 2010;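 active means current increase at least 3 SD of the untreated controls above them in both duplicate recordings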
Starred values were filed as active, the others as inactive; i = inactive; . = not tested or not shown.

SMILES	KCNQ2 inh	KCNQ2 enhance	Kir21 confirm	HEK293 ctr	others
CCN(CC)c1ccc(S(=O)(=O)N2CCOCC2)cc1NC(=O)CSc1n[nH]c(N)n1	i	.	.	.
COc1ccccc1CNC(=O)C1=C(C)C(=O)OC12CCC(C)CC2 (centres undefined)	i	.	.	.
Cc1ccc(NC(=O)C2CC3CCC2C3)c(Br)c1 (centres undefined)	i	14*	i	i	CHO-K1 ctr=17*;KCNQ1 sel pot=-17;KCNQ2 pot conf=32*;Kir21 spec=-41;KCNQ2 W236L pot=i
CCCCNc1c(-c2cccc(-c3cc(C(C)=O)cs3)c2)nc2ccc(C)cn12	i	.	.	.
Cc1cc(C)c(NC(=O)CS)c(Cl)c1	i	20*	i	i	CHO-K1 ctr=-16;KCNQ1 sel pot=-2;KCNQ2 pot conf=95*;Kir21 spec=-40;KCNQ2 W236L pot=i
CCCOc1ccc(C(CC(=O)O)NC(=O)c2sc3ccccc3c2Cl)cc1 (centres undefined)	i	0.21	.	.
O=C(c1ccc(S(=O)(=O)N2CCCCC2)cc1)N1CCN(CCN2C(=O)c3cccc4cccc(c34)C2=O)CC1	i	1.3	.	.
CCOC(=O)C1(Cc2ccccc2)CCCN(C(=O)c2ccc(-n3ccnc3)cc2)C1 (centres undefined)	i	0.01	.	.
CCCC[C@@H]1C[C@H]1[C@@H](NC(=O)c1ccco1)c1ccccc1C(F)(F)F	i	.	.	.
CCOC(=O)C1=C(C)N=c2s/c(=C\c3ccc(C(=O)O)cc3)c(=O)n2C1c1ccc(F)cc1 (centres undefined)	i	7*	i	i	CHO-K1 ctr=11*;KCNQ1 sel pot=-30;KCNQ2 pot conf=-12;Kir21 spec=-45;KCNQ2 W236L pot=i
Cc1ccccc1OCC(=O)Nc1ccc([N+](=O)[O-])cc1	i	1.7	.	.
N#Cc1ccc(CSc2nnc(-c3ccncc3)n2CCc2ccccc2)cc1	i	.	.	.
CC(=O)N1CCN(C(=O)c2ccc(S(=O)(=O)Nc3cccc(C(F)(F)F)c3)cc2)CC1	i	0.66	i	i
COCC(=O)O[C@]1(CCN(C)CCCc2nc3ccccc3[nH]2)CCc2cc(F)ccc2[C@@H]1C(C)C	i	.	31%*	i
O=C(Nc1ncc2c(n1)-c1ccccc1CC2)c1ccccc1	i	8.5*	i	73%*	CHO-K1 ctr=-6;KCNQ1 sel pot=73*;KCNQ2 pot conf=17*;Kir21 spec=-50;KCNQ2 W236L pot=i
Cc1ccc(NC(=S)NCc2ccc(F)cc2)c(C)c1	i	5.5*	i	i	CHO-K1 ctr=-7;KCNQ1 sel pot=-8;KCNQ2 pot conf=42*;Kir21 spec=-53;KCNQ2 W236L pot=i
COc1ccc(-c2[nH]ncc2CNC(C)c2ccccc2Cl)cc1F (centres undefined)	i	3	60%*	i
COC(=O)CN(c1cc([N+](=O)[O-])ccc1OC)S(C)(=O)=O	i	.	.	.
CC(C)(C)n1nc2c(c1NC(=O)c1cccc(Cl)c1)CS(=O)(=O)C2	i	.	.	.
COc1ccc(C2SCC(=O)N2Cc2ccccc2)cc1 (centres undefined)	i	.	.	.
Cc1ccc(NC(=O)n2ncc3c(C)cccc32)cc1F	i	0.18	.	.
CC1CCCCC12NC(=O)N(CC(=O)NC1CCCc3ccccc31)C2=O (centres undefined)	i	.	.	.
O=C1NC(=S)S/C1=C\c1cc2ccccc2nc1N1CCCCC1	i	5.5*	i	i	CHO-K1 ctr=23*;KCNQ1 sel pot=-17;KCNQ2 pot conf=21*;Kir21 spec=-21;KCNQ2 W236L pot=i
Cc1nn(C)c(C(=O)NC(=S)Nc2ccccc2Br)c1Cl	i	6.8*	i	216%*	CHO-K1 ctr=0;KCNQ1 sel pot=-8;KCNQ2 pot conf=55*;Kir21 spec=-20;KCNQ2 W236L pot=i
Cc1cc(C)c2nc(C)cc(N/N=C/c3ccc(O)cc3)c2c1	-8.1*	-8.1	i	i
SMILES	KCNQ2 inh	KCNQ2 enhance	Kir21 confirm	HEK293 ctr	others
COc1ccc(C(=O)NNC2=C(C(=O)C(F)(F)F)CCC2)cc1	i	5.5*	i	i	CHO-K1 ctr=14*;KCNQ1 sel pot=32*;KCNQ2 pot conf=6.0*;Kir21 spec=-37;KCNQ2 W236L pot=i
O=C(C1CC1)N1CCN(c2ccc(O)cc2)CC1	i	.	.	.
COc1ccc(C(=O)C(c2ccccc2)N2CCOCC2)cc1 (centres undefined)	i	1.2	.	.
Nc1c2c(nc3sc4c(c13)CCCCC4)CCCCC2	i	.	.	.
O=C(O)c1cccnc1C(=O)c1ccccc1	i	0.59	.	.
COc1ccccc1CNCc1ccc(C)cc1	i	.	.	.
CCN1CCN(CCNC(=O)CSCc2nc(-c3ccc(OC)c(OC)c3)oc2C)CC1	i	10*	i	i	CHO-K1 ctr=22*;KCNQ1 sel pot=-15;KCNQ2 pot conf=-21;Kir21 spec=-30
CC(C)(C)C(=O)NC(=S)NNC(=O)C(c1ccccc1)c1ccccc1	i	6.6*	i	66%*	CHO-K1 ctr=-5;KCNQ1 sel pot=-13;KCNQ2 pot conf=-12;Kir21 spec=-22
NC(=O)CSc1nnc(CSc2ncccn2)n1-c1ccccc1	i	.	.	.
C=CCN(c1cccc(C(F)(F)F)c1)S(=O)(=O)c1cccc(C(=O)OCC(=O)NC)c1	i	1.6	.	.
O=C(Nc1nccs1)c1ccc(N2CCOCC2)c([N+](=O)[O-])c1	i	0.03	.	.
COc1ccc(-c2[nH]n(-c3ccc([N+](=O)[O-])cc3)c(=O)c2C=NCCN2CCNCC2)cc1	i	.	.	.
O=C(OCc1nnc(-c2ccccc2)o1)c1ccc(-n2cnnn2)cc1	i	0.35	.	.
CC(C)CC(=O)/C(=C/c1ccc(N(C)C)cc1)n1cncn1	i	1.2	.	.
CCN(CC)CCCn1c(=S)[nH]c2ncccc2c1=O	i	1.4	.	.
Cc1ccc(C2=NCCn3c2c2ccc(C(F)(F)F)cc2[n+]3[O-])cc1	i	1.1	.	.
CSc1cccc(NC(=O)CCS(=O)(=O)c2cccc3nonc23)c1	i	.	.	.
COc1ccc(Cn2c(=O)[nH]c3cc(C(=O)N4CCN(Cc5ccccc5)CC4)ccc3c2=O)cc1	i	.	.	.
COc1ccc(CNCC(O)(c2ccc(F)cc2)c2ccc(F)cc2)cc1	i	.	i	i
